Screens deposited in PubChem BioAssay by National Center for Advancing Translational Sciences (NCATS).
This is a sample that favours compounds with a hit; in the whole collection about 21% have one here.
D3 antag: antagonists of human D3 dopamine receptor | P35462 | D3R cells, DiscoveRx beta-arrestin luminescence, antagonist mode; stronger effect = lower value | max response, negative = inhibition, % | actives 2.5% (n = 360,000) | AID 652054; in the data active = max response below about -50%; inconclusive = no clear call, values can overlap the other calls
Target sequence (P35462 whole entry, looked up): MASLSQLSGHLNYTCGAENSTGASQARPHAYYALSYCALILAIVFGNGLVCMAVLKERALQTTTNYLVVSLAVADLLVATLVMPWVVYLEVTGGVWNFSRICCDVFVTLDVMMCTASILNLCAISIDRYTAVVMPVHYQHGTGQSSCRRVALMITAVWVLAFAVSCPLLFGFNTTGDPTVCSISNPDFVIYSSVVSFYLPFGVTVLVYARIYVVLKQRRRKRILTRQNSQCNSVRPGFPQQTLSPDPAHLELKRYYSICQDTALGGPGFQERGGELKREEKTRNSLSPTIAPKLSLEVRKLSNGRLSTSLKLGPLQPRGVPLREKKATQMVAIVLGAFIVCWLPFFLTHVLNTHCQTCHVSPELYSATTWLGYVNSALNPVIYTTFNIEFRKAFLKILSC
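Cells plated overnight at 1500 cells/well, then exposed to library compounds with dopamine controls for 90 minutes at 37 degrees C. DiscoveRx reagent added for 30–60 minutes at room temperature; luminescence read, quantitative HTS format.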
ClpP mod: qHTS Assay for Activators of ClpP. Potency, µM (top dose mostly 57.5 µM). AID 651965, 2013. ATP-dependent Clp protease proteolytic subunit (Bacillus subtilis (strain 168)), P80244. purified B. subtilis ClpP, FRET peptide cleavage, 20 min. actives 1.9% (n = 340,000); active = well fitted falling curve with a large enough effect; inconclusive = small, poorly fitted or top-dose-only effect; inactive = no such curve, though single readings can be large or run the other way; also: the source files actives as falling curves though it sought activators and does not explain the sign; nearly all actives have a fitted effect of over 65% in size
Target sequence (P80244 whole entry, looked up): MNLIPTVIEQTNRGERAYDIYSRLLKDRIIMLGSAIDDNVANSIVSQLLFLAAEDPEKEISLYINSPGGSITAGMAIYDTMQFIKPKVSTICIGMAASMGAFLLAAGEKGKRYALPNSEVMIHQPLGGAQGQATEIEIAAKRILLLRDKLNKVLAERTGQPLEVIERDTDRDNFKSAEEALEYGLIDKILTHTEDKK
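Buffer: 100 mM Tris/HCl pH8, 100 mM KCl, 0.05% low protease BSA, 2.5% glycerol, 0.01% Tween-20. ClpP 10 microg/mL final; 20 min RT; delta FRET normalized to ADEP and DMSO controls.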
D3 ag: D3 dopamine receptor (human) agonism. D3R DiscoveRx beta-arrestin cells, luminescence, 90 min. P35462. max activation, %. actives 0.58% (n = 410,000); in the data active = max activation above about 30%
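Cells at 1500/well, incubated overnight, then treated with pinned compounds (dopamine as control) for 90 min at 37 degrees C. DiscoveRx reagent added for 30 - 60 minutes at room temperature; luminescence read.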
IL-1B inflam inh: blocks inflammasome-driven IL-1 beta release. THP-1 LPS/ATP IL-1B secretion, AlphaLISA, 16 h; stronger effect = lower value. activity change, % at 57.5 µM. actives 4.7% (n = 360,000). AID 743279; in the data active = activity change below about -50%; inconclusive = mostly about -30% to -49%
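Secreted IL-1B measured by AlphaLISA bead assay after 16 h compound exposure of THP-1 cells; compounds (final up to 57.5 uM) added 1 h before LPS (250 ng/mL) and ATP (1.25 mM) stimulation; lower signal means less secretion.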
DT40 TDP1 no CPT: qHTS for Inhibitors of human tyrosyl-DNA phosphodiesterase 1 (TDP1): qHTS in cells in absence of CPT; actives 15% (n = 420,000); DT40 Tdp1-/- hTDP1 cells, no CPT, ATP luminescence, 48 h; AID 686978, 2013; Potency, µM (highest dose often 46.2 µM), hits mostly inhibitors; also: nearly all actives have a fitted effect of over 55% in size
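DT40 Tdp1-/-;hTDP1 cells, no CPT (DMSO vehicle only), 400 cells/well; compounds pin-transferred; ≥48 hr, 37 °C; CellTiter-Glo 30 min RT dark, luminescence read.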
DT40 TDP1 CPT: growth inhibition of DT40 Tdp1-/-;hTDP1 cells with camptothecin (screen for TDP1 inhibitors). chicken DT40 Tdp1-/-;hTDP1 cells + 20 nM CPT, ATP luminescence, 48 h. Potency, µM (highest dose often 46.2 µM), usual class: inhibitors. actives 12% (n = 420,000); also: nearly all actives have a fitted effect of over 55% in size
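Chicken DT40 Tdp1-/- cells complemented with human TDP1, 400 cells/well, exposed to compounds plus 20 nM camptothecin for at least 48 h at 37 C; viability read as ATP content by CellTiter-Glo luminescence.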
Hits are given with their value; - = inactive; ? = inconclusive; . = no result shown; ! = not active in a repeat. Unless noted, calls follow the shape of the dose curve; as a rule, active = well fitted inhibition curve with a large enough effect; inconclusive = small, poorly fitted or top-dose-only effect; inactive = flat fitted curve, though single readings scatter.

SMILES	D3 antag	ClpP mod	D3 ag	IL-1B inflam inh	DT40 TDP1 no CPT	DT40 TDP1 CPT
CN(C)Cc1ccccc1-c1cncnc1Nc1ccc(F)cc1	.	.	.	.	-	-
O=C(NCc1ccco1)c1c2c(nc3ccccc13)CCC2	-59	-	-	-	21µM	15µM
COc1ccccc1Cn1c(=O)c2ccccc2n2c(Sc3ncnc4sccc34)nnc12	-	-	-	-85	21µM	21µM
COc1cccc(NC(=O)CN(C)CC(=O)Nc2ccc(C)c([N+](=O)[O-])c2)c1	-	.	-	-	10µM	?
CN(C)CCCN(C(=O)c1ccc(C(=O)c2ccccc2)cc1)c1nc2c(F)cccc2s1	-	-	-	?	-	-
CCOC(=O)c1cnc2c(C)cc(Cl)cc2c1NCCCN1CCOCC1	-	.	-	-73	?	-
O=S(=O)(N[C@H]1C[C@@H](NS(=O)(=O)OCC(Cl)(Cl)Cl)C2CCCCC21)OCC(Cl)(Cl)Cl (stereo not given in full)	-	-	-	-	23µM	?
Cc1ccc(S(=O)(=O)N2CCCCC2)cc1NC(=O)COC(=O)CNC(=O)c1cc(Cl)cc([N+](=O)[O-])c1	-	-	-	-	-	-
NNC(=O)CSc1cccc2cccnc12	-	?	-	-	-	-
CCCn1c(=O)c2ccccc2n2c(SCCOc3ccc(OC)cc3)nnc12	-	?	-	-	?	?
O=S(=O)(NCC(Nc1ccccc1)c1ccccc1)c1ccc(Cl)cc1 (stereo not given)	-	-	-	-79	29µM	?
CCn1c(=O)c2ccccc2n2c(SCC(N)=O)nnc12	-	.	-	-	-	-
CCn1ccc2cc(S(=O)(=O)N3CCCN(C(=O)NCCOC)CC3)ccc21	.	-	-	.	.	.
CC1Sc2ccc(C#N)cc2N(Cc2cccc(C(F)(F)F)c2)C1=O (stereo not given)	-51.0	-	-	-	?	?
CCOC(=O)C(=CNc1ccc(-c2ccco2)c(Cl)c1)C(=O)OCC	-	-	38	-	16µM	21µM
Cc1ccc(Oc2cnc3ccccc3n2)cc1	-	-	-	-	-	?
COc1ccccc1/C=C1/C(=O)N(c2ccccc2)N=C1C	-	.	-	-	-	-
CCN(CC)CCN1c2ccccc2Sc2ccc3ccccc3c21	-	.	-	-73.7	16.4µM	-
Cc1ccc2[nH]c(=O)c(CN(CCO)Cc3nnnn3CCc3ccccc3)cc2c1	-	?	-	-	-	?
Cc1ccc(S(=O)(=O)NC2=NCN(CC(=O)O)CN2)cc1	-	.	-	-	-	-
CCOc1ccc(CN(C)Cc2cc(=O)oc3c(C)c(C)ccc23)cc1OC	-	.	-	-	8.2µM	10µM
COc1ccc(-c2csc(-c3nc(-c4ccc(Br)s4)cs3)n2)cc1F	.	-	-	.	-	-
O=[N+]([O-])c1cc(-c2cccnc2)n[nH]1	-	.	-	-	-	-
CC(C)NC[C@H](O)c1ccc(O)c(O)c1	-	-	-	-	8.4µM!	4.7µM!
c1ccc(CCNCCCOc2cccc3ccccc23)cc1	-67.1	.	-	-100.8	?	-
SMILES	D3 antag	ClpP mod	D3 ag	IL-1B inflam inh	DT40 TDP1 no CPT	DT40 TDP1 CPT
O=C(/C=C/c1ccc(O)cc1)c1cccs1	.	.	.	.	24µM	24µM
Cc1ccc2c(c1)[C@H]1[C@H](CO2)[C@H](c2ccccc2)[C@]2(C)C(=O)Nc3cc(F)c(F)cc3C(=O)N12	-	-	-	?	?	?
CCOC(=O)CC1(NC(=O)c2cc(COc3ccc(F)c(F)c3)on2)CCCCC1	-	-	-	-	18.4µM	23.1µM
CN1CCN(c2ccc(NC(=O)c3ccc(-c4cccc([N+](=O)[O-])c4)o3)cc2)CC1	-	.	-	-55	?	-
O=C(Nc1ccc(N2CCOCC2)cc1)c1cccc2c(Br)cccc12	-	-	-	-	-	-
COc1ccc(N2CCN(C(=O)c3ccc(Nc4nc5ccccc5n5nnnc45)cc3)CC2)cc1	.	-	-	.	?	?
Cc1cc([N+](=O)[O-])nn1CC(=O)Nc1sc2c(c1C(N)=O)CCCC2	-	.	-	-	-	-
OC(CN1CCOCC1)Cn1c2ccccc2c2ccccc21 (stereo not given)	-	-	-	-	?	-
COc1cccc(OC)c1OCCN1CCC(C(=O)NC(c2ccc3c(c2)OCO3)c2ccccn2)CC1 (stereo not given)	-78	-	-	-	-	-
CN(C)c1ccc(C(CNS(=O)(=O)c2ccc(Br)cc2)N2CCOCC2)cc1 (stereo not given)	.	-	-	.	?	?
COC(=O)c1ccc(OC(=O)CCN2c3ccccc3Sc3ccccc32)cc1	-	-	-	-	-	-
Nc1ccc(C(=O)N/N=C/c2cn(Cc3ccccc3F)c3ccccc23)cc1	-	-	-	-67	?	?
CCNC(=S)Nc1ccc(OCc2nc3ccccc3s2)cc1	-	-	-	-	23.1µM	16.4µM
O=S(=O)(O)c1cccc2c(N=Nc3ccc(O)c4ncccc34)cccc12	?	-	-	-	-	?
CC(=O)Nc1c(O)c2cccc3c2n(c1=O)CCC3	-	-	-	-	-	-
Cc1occc1C(=O)N/N=C/C=C/c1ccccc1[N+](=O)[O-]	-	.	-	-62.0	-	-
C[C@@H]1CN([C@@H](C)CO)C(=O)c2cc(NC(=O)C3CCCCC3)ccc2O[C@@H](C)CCCCO[C@@H]1CN(C)Cc1ccncc1	-	-	-	-	-	-
O=C(COC(=O)COc1ccccc1)Nc1cccc([N+](=O)[O-])c1	-	.	-	-	-	-
C=CCN(c1ccccc1Cl)S(=O)(=O)c1cc(C(=O)N2CCCC2)ccc1Cl	-	-	-	-	?	?
Cc1oc(-c2cccc(Cl)c2)nc1CN1CCC(C(=O)NC(C)C)CC1	.	-	-	.	-	-
O=C(/C=C/c1ccccc1)Nc1cc(S(=O)(=O)N2CCOCC2)ccc1N1CCOCC1	-	-	-	-	-	-
Cc1cc(/C=C/c2ccnc3ccccc23)ccc1N(C)C	.	-	.	.	5.6µM	5.6µM
CCN(CC)c1ccc(/C=C2\CCC(/C=C(/C#N)C(=O)Nc3ccccc3F)=C2N2CCOCC2)cc1	-	.	-	-	2.3µM	2.1µM
